Experimental findings from PubChem BioAssay AID1203 (The Scripps Research Institute Molecular Screening Center, 2008) are described below.

The structures appear in SMILES notation. About 80 (0.04%) of roughly 200,000 compounds were called active.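 The calls were made as follows: active = activation above the mean across all tested compounds plus 3 SD, cutoff set per campaign (cut at about 5.5% in these data); inactive = the rest.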 The full list was thinned out, with actives kept by preference.

The test is described as follows: Hsp70 transcriptional activators, primary screen, cell-based, HeLa, Hsp70 promoter luciferase, luminescence, 10 µM (AID 1203).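 Also: 100% = MG132 at 30 µM as the positive control and 0% = DMSO.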 To be noted: HeLa Hsp70 promoter luciferase reporter, at 10 µM, hits give high values, scaled: vehicle 0, proteasome-inhibitor control 100%.
As for `Cc1ccc(C)c(-n2cc(CN3CCN(C(=O)c4ncn[nH]4)CC3)c(-c3ccccc3)n2)c1`, the activation is -0.1% (inactive).
On to `CC1Cc2ccccc2N1C(=O)CSc1nnc(-c2ccc(S(=O)(=O)N3CCCC3)cc2)n1C` (stereo unspecified), for which the activation is 0.16% (inactive).
`CCCC(C)C(=O)NCc1ccncc1` (stereo unspecified): the activation is 0.15% (inactive).
As for `CC(Oc1ccccc1)C(=O)NN1Cc2ccccc2C1=N` (stereo unspecified), the activation was -0.3% (inactive).
Then `O=C(CN1CCCCC1)Nc1ccccc1Cl`, with -0.18% (inactive); and `CCOc1ccc(C(CC(=O)O)n2cnnn2)cc1OC` (stereo unspecified), with -0.16% (inactive); and `Cc1cc(C)c2[nH]c(=O)c(CN(Cc3ccccc3)C(=S)NCCCN(C)C)cc2c1`, with -0.22% (inactive).
As to `COc1ccc(NC(=O)COC(=O)c2ccc(NS(=O)(=O)/C=C/c3ccccc3)cc2)cc1`, the activation is -0.47% (inactive).
Then `CCC(C)(C(=O)Nc1ccccc1C)N(C(=O)CNC(C)=O)c1ccc(C)cc1` (stereo unspecified), with -0.25% (inactive).
As for `COc1ccc(CC(=O)Nc2cc(S(=O)(=O)N3CCCCC3)ccc2N2CCN(C)CC2)cc1`, the activation was -0.39% (inactive).
With `Fc1cccc(Cc2noc(CN3CCN(c4cnccn4)CC3)n2)c1` the figure was 0.1% (inactive); with `COCC(C)n1c(SCc2ccc(C(=O)OC)o2)nc2ccccc2c1=O` (stereo unspecified), -0.28% (inactive); with `CCN(CC)CCN(C(=O)c1cccc([N+](=O)[O-])c1)c1nc2ccc(OC)cc2s1`, -0.15% (inactive).
With `Cc1ccc(Cl)c(NC(=O)CN(C)CC(=O)Nc2ccc(F)c(F)c2F)c1Cl` the figure was -0.39% (inactive); with `CCN(CC)Cc1nc2sc(C)c(C)c2c(=O)[nH]1`, -0.4% (inactive); with `CC(C)CC(=O)NC(=S)Nc1ccc(F)cc1F`, -0.43% (inactive).
Then `Cc1ccc(N(Cc2cc3ccccc3[nH]c2=O)C(=O)c2cccs2)cc1`, with -0.18% (inactive); and `O=S(=O)(c1ccc2c(c1)OCCO2)N1CCc2ccccc21`, with 0.08% (inactive); and `CCNC(=O)NNC(=O)C1CC(c2cccs2)=NO1` (stereo unspecified), with -0.44% (inactive).
`CSCCC(=O)N1CCCC(CNC(=O)c2ccccc2Cl)C1` (stereo unspecified): the activation is -0.44% (inactive).
As for `CC(=O)Nc1ccc(C(=O)OCC(=O)Nc2ccc([N+](=O)[O-])cc2C(F)(F)F)cc1`, the activation is -0.04% (inactive).
With `Cc1ccc(NC(=S)N(CCCN2CCCC2)Cc2cccn2Cc2ccc(Cl)cc2)cc1` the figure was 0.2% (inactive); with `Cc1ccccc1NC(=O)Cn1c(=O)n(CC2CCCO2)c(=O)c2ccccc21` (stereo unspecified), -0.17% (inactive); with `CC(=O)c1ccc(NC(=O)C(C)N(C)CC(=O)Nc2ccccc2Cl)cc1` (stereo unspecified), -0.06% (inactive).
With `CN(C)c1ccc(C(CNC(=O)c2ccc(F)cc2)c2c[nH]c3ccccc23)cc1` (stereo unspecified) the figure was -0.32% (inactive); with `O=C(CCCN1C(=O)/C(=C/c2ccccc2)SC1=S)Nc1ccc(O)cc1`, -0.12% (inactive); with `CCOC(=O)c1c(CN(C)C)n(-c2ccccc2)c2cc(Br)c(O)cc12`, -0.03% (inactive).
In the case of `CCOC(=O)C/C(C)=N\Nc1ccc([N+](=O)[O-])cc1[N+](=O)[O-]`, the activation is 0.04% (inactive).
Then `O=C(Nc1nc(-c2cccnc2)cs1)c1ccccc1F`, with 0.2% (inactive); and `CCCNCc1cc(OCC)c(OCC(=O)Nc2ccccc2)cc1Br`, with -0.15% (inactive).
With `COc1ccc(C(=O)CSc2nnnn2C)c(OC)c1` the figure was 0.02% (inactive); with `CCOc1ccc(-c2n[nH]c(C)c2-c2ccccn2)c(O)c1`, -0.39% (inactive); with `CCOC(=O)c1cnc2c(c(C)nn2CC)c1Cl`, -0.38% (inactive).
With `Cc1ccc(N(CC(=O)Nc2cc(C)cc(C)c2)S(=O)(=O)c2cccc3nonc23)cc1` the figure was -0.31% (inactive); with `CC(=O)c1ccccc1NC(=O)CC1(CC(=O)O)CCCCC1`, -0.11% (inactive); with `Cc1ccc(N(C(=O)c2sc(C)nc2C)C(C(=O)NC(C)(C)C)c2ccncc2)cc1` (stereo unspecified), -0.38% (inactive).
For `C=CCN(c1ccc(Cl)cc1)S(=O)(=O)c1cccc(C(=O)OCC(=O)N(C)C)c1`, the activation is -0.3% (inactive).
As to `N=C1C(=O)OCC1c1ccccc1NC(=O)CN1CCCCC1` (stereo unspecified), the activation was -0.34% (inactive).
Then `COc1ccc(NC(=O)/C(C#N)=C\c2cc(OC)c(OCc3ccc(C(=O)O)cc3)cc2Br)cc1`, with -0.51% (inactive); and `CCOc1ccc(NC(=O)C2CC(=O)N=C(N)S2)cc1` (stereo unspecified), with -0.33% (inactive).
Then `CCC(=O)c1ccc(OCC(O)Cn2nc(C)c(C(C)=O)c2C)cc1` (stereo unspecified), with 0% (inactive); and `CC(=O)N1CCN(CC(=O)Nc2ccc(SC(F)F)cc2)CC1`, with -0.16% (inactive); and `COc1ccc(OCC(O)CNC(=O)Nc2ccc(Cl)cc2)cc1` (stereo unspecified), with -0.12% (inactive).
Then `C/C(=N/OC(=O)c1c(-c2c(F)cccc2Cl)noc1C)c1cnccn1`, with -0.36% (inactive); and `CC(=O)Nc1nc2ccccc2n1Cc1ccc(C)cc1`, with -0.13% (inactive); and `COc1ccc(/C=N/N=C/c2c[nH]c(=O)c(C#N)c2Nc2ccccc2)cc1`, with -0.38% (inactive).
For `CC(C)(C)NCCCOc1ccc(Cl)cc1C(C)(C)C`, the activation was -0.26% (inactive).
With `COc1ccc(NC(=S)Nc2ccccc2Cl)cn1` the figure was -0.12% (inactive).
Then `C/C(=N\NC(=O)CNc1cccc2ccccc12)c1ccc(Br)s1`, with -0.39% (inactive); and `O=C(/C=C/Sc1ncn[nH]1)c1ccc(Cl)cc1`, with 26.9% (active); and `COc1ccc(C/C(C)=N/NC(=O)c2ccncc2)cc1`, with -0.08% (inactive).
Then `O=S(=O)(N1CCCCC1)N1CCNCC1`, with -0.19% (inactive).
As to `O=[N+]([O-])c1cccc(C2=NCCS2)c1`, the activation is -0.29% (inactive).
Take `Cc1ccc(NC(=O)c2cccnc2C(=O)Nc2ccc(C)cc2)cc1`: the activation was -0.14% (inactive).
Then `O=C(NC1CCc2ccccc21)C12CN(Cc3ccccc3)CC1C(c1cccc([N+](=O)[O-])c1)=NO2` (stereo unspecified), with -0.09% (inactive); and `CCC(=O)OCc1c(C(F)(F)F)nn(C)c1Oc1cccc(C(F)(F)F)c1`, with -0.27% (inactive); and `COc1ccc(NC(=O)/C(Cl)=C(/Cl)S(=O)Cc2ccc(C)cc2)cn1` (stereo unspecified), with 24.9% (active).
`CC(NC(=O)CC1SC(N)=NC1=O)c1ccccc1` (stereo unspecified): the activation is -0.02% (inactive).
With `CC(C)(C)c1ccc(NC(=O)COC(=O)CCc2nc3ccccc3c(=O)[nH]2)cc1` the figure was -0.35% (inactive); with `CC(C)c1ccc(C2C(C#N)=C(N)Oc3c2oc(CO)cc3=O)cc1` (stereo unspecified), -0.2% (inactive); with `CCSC1=NCCN1S(=O)(=O)c1ccc(F)cc1`, -0.26% (inactive).
Then `OCCC1CN(Cc2cccc(O)c2)CCN1CCc1ccccc1` (stereo unspecified), with 0.03% (inactive); and `COc1ccc(COC(=O)N/N=C(\C)CC(=O)Nc2ccc(Cl)cc2)cc1`, with -0.38% (inactive); and `O=C(NCc1ccccc1Cl)C1CCC(CNc2c(N3CCCCC3)c(=O)c2=O)CC1` (stereo unspecified), with 0.08% (inactive).
`CCc1ccc(NC(=O)C(C)OC(=O)/C=C/c2cccc([N+](=O)[O-])c2)cc1` (stereo unspecified): the activation was -0.25% (inactive).
Then `CSCCC(NC(=O)COc1ccccc1)C(=O)Nc1ccc(C)cc1` (stereo unspecified), with -0.22% (inactive).
Regarding `COc1ccc(CS(=O)/C(Cl)=C(/Cl)C(=O)Nc2ccc(OC)nc2)cc1` (stereo unspecified), the activation was 20% (active).
Turning to `C/C(CC(=O)Nc1cccc(F)c1)=N\NC(=O)C(=O)NC1CCCCC1`, the activation was -0.18% (inactive).
Consider `CCOCCCNC(=O)C(NC(=O)c1ccccc1O)c1ccccc1` (stereo unspecified), for which the activation is -0.12% (inactive).
In the case of `COCCn1c(C)cc(C(=O)CSc2nc3ccccc3c(=O)n2C(C)COC)c1C` (stereo unspecified), the activation is 8.58% (active).
`CCN1CCN(C(=O)CN(C)S(=O)(=O)c2ccc3ccccc3c2)CC1`: the activation is -0.21% (inactive).
With `COc1ccc(CC(NC(C)=O)C(=O)NC2CCN(C(=O)c3ccc(OC)c(OC)c3)CC2)cc1OC` (stereo unspecified) the figure was -0.19% (inactive); with `N#Cc1c(-c2ccc(F)cc2)nc(-c2ccccc2)[nH]c1=O`, -0.14% (inactive); with `CCCC1NC(=S)NC(C)=C1C(C)=O` (stereo unspecified), -0.09% (inactive).
With `Cc1ccc(CN2CCN(Cc3ccc4ncccc4c3)CC2CCO)cc1` (stereo unspecified) the figure was -0.4% (inactive).
With `O=C(CSc1nncs1)NC1CCCc2ccccc21` (stereo unspecified) the figure was -0.09% (inactive); with `CC(=O)Nc1ccc(OCC(=O)NCc2ccc(C)cc2)cc1`, -0.17% (inactive).
On to `CCOC(=O)CSc1ccccn1`, for which the activation was 2.15% (inactive).
Then `CC(C)(C)NC(=O)Cn1cnc2cc([N+](=O)[O-])ccc2c1=O`, with 0.46% (inactive); and `O=C(Nc1ccccc1Cl)c1ccc2nsnc2c1`, with 0.16% (inactive).
Then `COC(=O)CN1C(=S)N(c2ccccc2)C(=O)C1CC(=O)Nc1ccc(Cl)cc1` (stereo unspecified), with -0.13% (inactive); and `CSc1ccc(/C=C/C(=O)NC23CC4CC(CC(C4)C2)C3)cc1`, with -0.25% (inactive); and `OCCC1CN(Cc2cnc(-c3ccccc3)s2)CCN1CCc1ccccc1` (stereo unspecified), with 0.55% (inactive).
For `CCN(CC)S(=O)(=O)c1ccc(NC(=O)c2cccnc2Cl)c(NC(=O)c2cccnc2Cl)c1`, the activation was -0.26% (inactive).
With `COc1ccccc1C(c1nnnn1CC1CCCO1)N1CCN(c2ccccc2)CC1` (stereo unspecified) the figure was -0.43% (inactive); with `O=C(CC1C(=O)NCCN1Cc1ccc(-c2ccccc2)cc1)NCc1ccncc1` (stereo unspecified), -0.07% (inactive); with `CCc1cc2c(=O)c(-c3ccc(F)cc3)c(C(F)(F)F)oc2cc1OCC(=O)O`, -0.05% (inactive).
With `CCNc1nc(NC(C)C)nc(N2CC(=O)N(CC(=O)OCC)C2=N)n1` the figure was -0.19% (inactive).
With `O=C(CN1C(=O)NC2(CCCC2)C1=O)NCC1CCCO1` (stereo unspecified) the figure was 0.18% (inactive).
Consider `O=C(Nc1cccc(Cl)c1)Nc1ccccc1NS(=O)(=O)c1cccs1`, for which the activation was -0.23% (inactive).
As to `COc1ccc(C)cc1S(=O)(=O)N(CC(=O)Nc1cccc([N+](=O)[O-])c1)c1ccc(C)cc1`, the activation was -0.49% (inactive).
With `Cc1ccc(C(=O)/C=C/c2c(C)nn(-c3ccccc3)c2Cl)cc1` the figure was -0.32% (inactive); with `NS(=O)(=O)c1ccc(CCNC(=S)Nc2ccc(S(N)(=O)=O)cc2)cc1`, 0.04% (inactive); with `CC(C)CN(C(=O)CN1CCN(S(=O)(=O)c2ccccc2)CC1)c1c(N)n(CC(C)C)c(=O)[nH]c1=O`, 0.23% (inactive).
Then `N#C/C(=C/c1ccc(N2CCCCC2)o1)C(=O)NCCc1c[nH]c2ccccc12`, with -0.42% (inactive).
Then `CC(C)NC(=O)NC(=O)CSc1nnc(-c2ccccc2F)n1N`, with 0.03% (inactive).
